# Bioassay records deposited in PubChem by several laboratories.
# Shown are actives, neighbours in structure and some others; about 0.48% of the full set was active somewhere.
# NCOA1 inh: inhibitors of human steroid receptor coactivator 1 (SRC1). AID 588354. HEK293 GAL4-SRC1 luciferase reporter, luminescence. inhibition, % at 3.6 µM. 360,000 compounds, 0.12% hits. Q15788;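 active means inhibition above the campaign mean plus 3 SD, with each screening campaign given its own cutoff, cut at about 60% in these data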;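 further: 0% = DMSO treated cells and 100% = gossypol at 36 µM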
# NCOA2 inhibitor: inhibits human steroid receptor coactivator 2; Q15596; HEK293 GAL4-SRC2 luciferase reporter, luminescence; inhibition, % at 9 µM; 370,000 compounds, 0.17% hits;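 active means inhibition above the mean inhibition of all tested compounds plus 3 SD, set per campaign, cut at about 52% in these data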;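 further: 0% = DMSO treated cells and 100% = cells given Gossypol at 36 µM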
# LRH-1 inv ag: inverse agonists of human LRH-1 (NR5A2); O00482; AID 602396; inhibition, % at 3.6 µM; HEK293T StAR-luciferase reporter, LRH-1 transfected, 24 h; 360,000 compounds, 0.13% hits;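 active means inhibition above the mean inhibition of all tested compounds plus 3 SD, cut at about 73% in these data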;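 further: 0% = DMSO wells and 100% = reporter-only cells lacking LRH-1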
# NCOA3 inh: human NCOA3 inhibition; Q9Y6Q9; HEK293 GAL4-SRC3 luciferase reporter, luminescence; inhibition, % at 3.6 µM; 360,000 compounds, 0.17% hits; AID 588352;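 active means inhibition above a per-campaign cutoff, the mean of all compounds plus 3 SD, cut at about 60% in these data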;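 further: 0% = DMSO-treated cells and 100% = gossypol-treated cells at 36 µM; higher means less SRC3-driven luciferase light from the GAL4 reporter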
# LGR2 inh: blocks bursicon-induced cAMP signaling via Drosophila LGR2; 380,000 compounds, 0.35% hits; HEK293 LGR2, CRE-luciferase, bursicon-stimulated, 4 h; inhibition, % at 9.99 µM;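 active means drop in luminescence signal, shown as inhibition above about 50% in the replicate tests, limit read from the data, passing the limit was not always enough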;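 further: agonist challenge used bursicon conditioned medium at about half maximal strength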
# The depositor's hits bear a star; / = no result given.
SMILES,NCOA1 inh,NCOA2 inhibitor,LRH-1 inv ag,NCOA3 inh,LGR2 inh
Cc1ccc(NC(=O)c2ccc(Nc3c([N+](=O)[O-])cc([N+](=O)[O-])cc3[N+](=O)[O-])cc2)cc1,-30.7,40.7,-1.3,46.0,85.5*
COc1ccc(CN(C)C[C@H]2OCCCC[C@H](C)Oc3ccc(NS(=O)(=O)c4ccccc4)cc3C(=O)N([C@H](C)CO)C[C@H]2C)cc1,/,/,/,/,-2.5
O=C(N/N=C/c1c(O)ccc2ccccc12)c1cccc(C(F)(F)F)c1,70.2*,31.7,16.1,73.9*,21.7
Cc1c(CC(=O)NCCCC(=O)O)c(=O)oc2cc3c(cc12)CCC(C)(C)O3,25.0,74.7*,40.1,40.7,1.2
COCCn1c(C)cc(C(=O)COC(=O)c2ccccc2Br)c1C,80.7*,74.4*,77.8*,80.8*,/
CCOC(=O)c1ccc(N=c2sc(C(=O)OC)cc(=O)n2-c2ccc(C(=O)OCC)cc2)cc1,-52.3,24.7,-5.0,-2.0,57.7*
CO[C@H]1CN(C)C(=O)c2ccc(NC(C)=O)cc2OC[C@H](C)N(CCc2ccccc2)C[C@@H]1C,/,/,/,/,21.4
Cc1ccc(C(=O)Nc2cnc3ccccn3c2=O)cc1,-105.3,-30.4,-173.2,-79.6,/
COc1cccc(/C=N/NC(=O)c2c(C)nc3ccc(Br)cn23)c1O,78.3*,/,99.1*,79.0*,/
Cc1cc(C(=O)Nc2cccc3c2O[C@H](CN(C)C(=O)Nc2cccc4ccccc24)[C@@H](C)CN([C@@H](C)CO)C3=O)n(C)n1,/,/,/,/,15.0
CN1C(=O)c2cc(NC(=O)Nc3ccccc3F)ccc2OC[C@@H]2O[C@H](CC(=O)O)CC[C@@H]21,/,/,/,/,6.4
N=C(N)SCc1cn(-c2ccccc2)nc1-c1ccc(Br)cc1,7.4,-18.4,-0.4,19.8,100.4*
CCOc1ccc(-c2cc(CCCC(=O)N3CCN(c4ccc(OC)cc4)CC3)no2)cc1,-15.0,37.3,19.8,9.6,-24.3
O=[N+]([O-])c1ccc(N2CCCC2)nc1N1CCCC1,-3.4,19.5,48.1,13.6,-17.6
Cc1cc(C(=O)COC(=O)c2ccccc2O)c(C)n1Cc1cccs1,89.8*,85.7*,93.9*,86.7*,/
CCCC(=O)N1CC2(C1)CN(Cc1ccc(Cl)cc1)[C@H](CO)c1[nH]c3cc(OC)ccc3c12,/,/,/,/,15.3
Cn1c(=O)c2c(nc(CN3CCc4ccccc4C3)n2CC(=O)c2ccccc2)n(C)c1=O,11.4,-2.2,31.2,23.4,23.1
Cc1cc(O)c(C(C)C)cc1C1(c2cc(C(C)C)c(O)cc2C)OC(=O)c2ccccc21,2.8,-13.3,-12.3,18.0,69.7*
COc1ccc(NC(=O)N(C)C[C@H]2OCCCC[C@H](C)Oc3ccc(NC(=O)NC4CCCCC4)cc3C(=O)N([C@@H](C)CO)C[C@H]2C)cc1,/,/,/,/,8.7
CC(C)[C@H](CO)N(Cc1cccc(F)c1)c1nc(Nc2cccc(Cl)c2)c2ncn(C(C)C)c2n1,-7.7,-0.1,-11.3,-1.1,/
CC(C)NC(=O)Nc1cccc2c1O[C@@H](CN(C)S(=O)(=O)c1cccs1)[C@H](C)CN([C@H](C)CO)C2=O,/,/,/,/,8.5
Cc1cc(C(=O)CSc2nnc3ccccn23)c(C)n1-c1ccccc1,58.6,45.7,58.3,66.0*,97.8*
